Drawing on PubChem BioAssay (NCATS), this text covers outcome and Potency for 2 compounds.

Inconclusive results are not listed. The source made the active and inactive calls. Calls follow the shape of the dose curve; as a rule, active = well fitted curve in the direction sought with a large enough effect; inconclusive = small, poorly fitted or top-dose-only effect, or another doubt; inactive = no such curve, though single readings can be large; an effect the other way counts as inactive or inconclusive.

The target in test [1] is Nuclear receptor subfamily 1 group I member 3 (Homo sapiens) (UniProt Q14994). In words: qHTS for Constitutive Androstane Receptor (CAR) Agonist screened against the NCATS CANVASS Library (AID 1347373).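 Also: every well also contained 1.5 µM PK11195 alongside the test compound.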 Conditions: HepG2-hCAR-CYP2B6 luciferase reporter, ONE-Glo luminescence; series mostly up to 91.4 µM. An outline of the steps: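 Luciferase read-out (ONE-Glo, 30 min RT) of CYP2B6-2.2kb promoter activity in double-stable HepG2-hCAR cells after 24hr compound exposure with 1.5uM PK11195 present; viability measured first by CellTiter-Fluor.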
Chain of Nuclear receptor subfamily 1 group I member 3 (Homo sapiens) (Q14994 whole entry, looked up): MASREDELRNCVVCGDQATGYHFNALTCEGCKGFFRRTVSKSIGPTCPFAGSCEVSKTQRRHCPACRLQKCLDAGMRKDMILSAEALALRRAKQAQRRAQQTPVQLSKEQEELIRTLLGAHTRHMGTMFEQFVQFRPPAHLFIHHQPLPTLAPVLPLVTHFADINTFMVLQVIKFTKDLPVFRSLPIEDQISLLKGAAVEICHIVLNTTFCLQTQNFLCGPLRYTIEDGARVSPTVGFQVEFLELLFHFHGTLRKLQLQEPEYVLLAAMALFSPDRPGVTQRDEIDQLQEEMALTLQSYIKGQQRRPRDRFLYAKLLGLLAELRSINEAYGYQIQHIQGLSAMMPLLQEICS

Test [2] is described as follows: 10-beta competent E. coli microbial cell viability qHTS against the NCATS CANVASS Library (AID 1347376). Conditions: E. coli 10-beta viability, BacTiter-Glo ATP luminescence, overnight; series mostly up to 91.4 µM. A digest of the protocol: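 Luminescence from BacTiter-Glo ATP detection served as the viability read-out; bacteria (0.2 OD) had been incubated overnight at 37C with pin-transferred compounds at 11 concentrations.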

The nature of test [3]: DH5-alpha competent E. coli microbial cell viability qHTS against the NCATS CANVASS Library (AID 1347377). Conditions: BacTiter-Glo ATP luminescence, overnight; series mostly up to 91.4 µM. A digest of the protocol:
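Luminescent ATP read-out (BacTiter-Glo, 20 min RT) after overnight 37C culture of DH5-alpha E. coli with compounds; daunomycin control at 0.2 nM–9.2 uM final.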
Background: In qHTS, concentration-response curves come from the screen itself.

Test [4] can be described thus: qHTS for H2AX Agonists against the NCATS CANVASS Library (AID 1347378).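 Also: phospho-H2AX S139 level in CHO-K1 lysates by TR-FRET emission ratio.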 Conditions: CHO-K1 H2AX phosphorylation, HTRF TR-FRET, 3 h; series mostly up to 76.9 µM. A digest of the protocol:
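Following overnight seeding, CHO-K1 cells are incubated with a concentration series of compound for 3 hr at 37C (final DMSO 0.76%). Cells are then lysed, detection antibodies added, and emission ratio 665/620 nm recorded after 24 hr at room temperature.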

The nature of test [5]: qHTS for Inflammasome Signaling Inhibitors: IL-1-beta AlphaLISA screen against the NCATS CANVASS Library (AID 1347379).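 Also: human THP-1 cells primed with LPS then triggered with ATP; secreted IL-1B measured as AlphaLISA emission at 615 nm; lower signal means less IL-1B release which is the wanted effect.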 Conditions: THP-1 LPS/ATP, IL-1B AlphaLISA secretion, 16 h; series mostly up to 57.5 µM. An outline of the steps:
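THP-1, 1 hr compound pre-incubation, then LPS 250 ng/mL + ATP 1.25 mM (final); 16 hr total with compound; IL-1B AlphaLISA, ex 680/em 615 nm; 11-point qHTS, up to 57.5 uM final.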

Test [6] can be described thus: qHTS for Antimalaria activity screened against the NCATS CANVASS Library (AID 1347380). Also: nearly all actives have a fitted effect of over 40% in size. Also: potency is read from the fitted curve at half-maximal effect. Conditions: P. falciparum Dd2 growth, SYBR Green fluorescence, 72 h; series mostly up to 28.7 µM. An outline of the steps:
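SYBR Green fluorescence (ex 485, em 535 nm) read after saponin/Triton lysis and 18 h further incubation; Dd2 asexual blood-stage parasites, 72 h compound exposure, 11-pt concentration series, 2.5% hematocrit, 0.3% parasitemia.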

Test [7] can be described thus: Inflammasome Signaling qHTS Counterscreen: IL-1-beta AlphaLISA counterscreen against the NCATS CANVASS Library (AID 1347381).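 Also: cell-free check with purified IL-1β in medium and no THP-1 cells.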 Conditions: Purified IL-1beta AlphaLISA signal interference counterscreen; series mostly up to 57.5 µM. The source says:
Natural products and their derivatives continue to be wellsprings of nascent therapeutic potential. However, many laboratories have limited resources for biological evaluation, leaving their previously isolated or synthesized compounds largely or completely untested. To address this issue, the Canvass library of natural products was assembled (https://tripod.nih.gov/canvass), in collaboration with academic and industry researchers, for quantitative high-throughput screening (qHTS) across a diverse set of cell-based and biochemical assays. The pure (>85% purity by liquid chromatography/mass spectrometry [LC/MS]) Canvass library of 346 natural products were submitted by 45 academic laboratories and companies around the world. We collected pure natural products to circumvent deconvolution and structure elucidation due to time and resource limitations. The library was formatted into 1536-well plates and evaluated in 50 qHTS (in an 11-pnt concentration series) bioassays with broad scope of disease-relevant mechanisms. The resulting data set from 50 different assays was then systematically analyzed to identify overall trends and specific natural products with interesting biological activities. […]
IL-1-beta-counterscreen qHTS protocol: 1. […] The AlphaLISA signal was read by the EnVision plate reader (PerkinElmer) using a 680 nm excitation and 615 nm emission filters.

The nature of test [8]: Cytotoxicity qHTS for assessment of Hepg2 cells membrane integrity screened against the NCATS CANVASS Library (AID 1347387). Conditions: HepG2 LDH release (CytoTox-ONE) fluorescence, 5 h; series mostly up to 91.4 µM. An outline of the steps:
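LDH release read by fluorescence (560 nm ex/590 nm em) after CytoTox-ONE addition and 10 min RT; signal tracks lysed cells. HepG2, 2000 cells/well, plated overnight; compound 5 hr, 37C, 5% CO2, final 0.59 nM - 46 uM, 11 points.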

Test [9] can be described thus: qHTS for Activators of p53 Stress Response Pathway screened against the NCATS CANVASS Library (AID 1347388). Conditions: p53RE-bla HCT-116, beta-lactamase reporter, 16 h; series mostly up to 91.4 µM. A digest of the protocol: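 p53RE-bla HCT-116 cells (4000/well) were plated 5 h at 37C, exposed to compounds for 16 h at 37C over an 11-point concentration series, then loaded with CCF4 for 2 h at room temperature; 460/530 nm emission ratio read.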

Test [10] can be described thus: qHTS assay for small molecule disruptors of mitochondrial membrane potential screened against the NCATS CANVASS Library (AID 1347389). Also: nearly all actives have a fitted effect of over 60% in size. Conditions: HepG2 mitochondrial membrane potential, m-MPI red/green ratio, 1.5 h; series mostly up to 91.4 µM. A digest of the protocol: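 Red/green fluorescence ratio read-out: J-aggregates ex 540/em 590 nm, monomers ex 490/em 535 nm. HepG2, 1 hr compound treatment, then 30 min Mito-MPS dye at 37C. 11-pt qHTS concentration series.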

As to `O=C1C[C@@H]2OCC=C3CN4CC[C@]56c7ccccc7N1[C@H]5[C@H]2[C@H]3C[C@H]46`, the compound was called inactive in [1], in [2], in [3], in [4], in test [5] and in test [7]. In addition, the compound was called inactive in test [8], in [9] and in test [10]. Also, the Potency in test [6] is 13 µM (active).

With `COc1ccc2[nH]cc(CCN)c2c1`, the call in test [1], in test [2], in test [3], in test [4], in test [5] and in test [7] was inactive. Moreover, the result in test [8], in test [9] and in test [10] was inactive. Besides, the Potency result in test [6] was “inactive”.
